Reference: PubChem BioAssay (NCI)
This is part of a sample that, as a whole, favours compounds with a hit. Of some 83,000 tested, about 20% had one in any assay.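 Single-dose data. Exposure time 48 hours. Values below 10 considered active.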 The source made the active and inactive calls.

Assays:
Assay in all cases: NCI-60 one-dose screen, 48 h (100 = growth as untreated, 0 = no growth, -100 = all killed)
Details in all cases: 10 µM unless noted
NCI-H23 lung = test system: NCI-H23 lung
HOP-62 NSCLC = test system: HOP-62 NSCLC
NCI-H460 lung = test system: NCI-H460 lung
HOP-92 NSCLC = test system: HOP-92 NSCLC
NCI-H522 lung = test system: NCI-H522 lung
A549/ATCC NSCLC = test system: A549/ATCC NSCLC
786-0 renal = test system: 786-0 renal
COLO 205 colon = test system: COLO 205 colon
NCI-H322M lung = test system: NCI-H322M lung

Measured: growth

CCCCCCCCCCCC1=NC(C)(C)CN1C(C)(C)CO
active: COLO 205 colon -81.4%
inactive: NCI-H23 lung 59.5% | HOP-62 NSCLC 60.4% | NCI-H460 lung 28.2% | HOP-92 NSCLC 28.7% | NCI-H522 lung 47.5% | A549/ATCC NSCLC 68.8% | 786-0 renal 71.6%

NS(=O)(=O)c1ccc(N2N=C(c3cccs3)CC2c2ccccc2O)cc1 (centres undefined)
active: NCI-H460 lung -0.156% | HOP-92 NSCLC -8.37% | NCI-H522 lung -23.9% | A549/ATCC NSCLC 7.33% | COLO 205 colon -73.7%
inactive: NCI-H23 lung 28.1% | NCI-H322M lung 25.4% | HOP-62 NSCLC 24.4% | 786-0 renal 10.8%

O=C(CCCCCCc1nc2ccc(Br)cc2[nH]1)NO
active: NCI-H23 lung -25.6% | NCI-H322M lung 4.52% | NCI-H460 lung -25.6% | HOP-92 NSCLC -21.7% | NCI-H522 lung -16% | A549/ATCC NSCLC 7.55% | 786-0 renal -4.46% | COLO 205 colon -98.5%
inactive: HOP-62 NSCLC 12.5%

CCCCNCC(O)c1cc2c(Cl)cc(Cl)cc2c2cc(C(F)(F)F)ccc12 (centres undefined)
active: NCI-H23 lung -72.9% | NCI-H322M lung -82.8% | HOP-62 NSCLC -80.8% | NCI-H460 lung -73.9% | HOP-92 NSCLC -89.5% | NCI-H522 lung -78.7% | A549/ATCC NSCLC -83.3% | 786-0 renal -71.2% | COLO 205 colon -76.8%

COc1cc2cc(C(=O)Nc3ccccc3)c(N)nc2cc1OC
inactive: NCI-H23 lung 77.6% | NCI-H322M lung 44.1% | HOP-62 NSCLC 47.7% | A549/ATCC NSCLC 15.3% | 786-0 renal 21.2%
active: NCI-H460 lung -40.2% | HOP-92 NSCLC -11.4% | NCI-H522 lung -65.3% | COLO 205 colon -93.3%

CCCCCCCCCCCCCC[N+](C)(C)CCCCCCCCCCCCCC
inactive: NCI-H23 lung 70.3% | NCI-H322M lung 98.7% | HOP-62 NSCLC 86.2% | NCI-H460 lung 74.3% | NCI-H522 lung 47.3% | A549/ATCC NSCLC 55.3% | 786-0 renal 63.4% | COLO 205 colon 66%
active: HOP-92 NSCLC 8.4%

CCCc1n(Cc2ccc3ccccc3n2)cc[n+]1Cc1ccc2ccccc2c1
inactive: NCI-H322M lung 25.7% | A549/ATCC NSCLC 39.1% | 786-0 renal 34.7%
active: NCI-H23 lung -11.6% | HOP-62 NSCLC 8.38% | NCI-H460 lung 7.73% | HOP-92 NSCLC -18.6% | NCI-H522 lung -0.784% | COLO 205 colon -50%

COc1ccc2[nH]cc(/C=C3\C(=O)Nc4ccccc43)c2c1
inactive: NCI-H23 lung 42.3% | NCI-H322M lung 37.8% | HOP-62 NSCLC 28.8% | NCI-H460 lung 26% | HOP-92 NSCLC 31.3% | NCI-H522 lung 17.5% | A549/ATCC NSCLC 26.5% | 786-0 renal 53.8% | COLO 205 colon 40.6%

CCCCn1c(C)nc2cc(Nc3nc(Cl)nc4nc[nH]c34)ccc21
inactive: NCI-H23 lung 77.9% | HOP-62 NSCLC 66% | NCI-H460 lung 84.7% | NCI-H522 lung 78.9% | A549/ATCC NSCLC 85% | 786-0 renal 76.4% | COLO 205 colon 89.7%
active: HOP-92 NSCLC -1.07%

O=C1c2ccccc2C(=O)c2c1oc1ccc3ccccc3c21
inactive: NCI-H23 lung 33.7% | NCI-H322M lung 83.1% | HOP-62 NSCLC 108% | NCI-H460 lung 44.9% | HOP-92 NSCLC 102% | NCI-H522 lung 97.5% | 786-0 renal 101% | COLO 205 colon 107%

C/C(=N\OC(=O)Nc1cccc(Cl)c1)c1ccccc1
inactive: NCI-H23 lung 106% | NCI-H322M lung 97.6% | HOP-62 NSCLC 95.8% | NCI-H460 lung 105% | HOP-92 NSCLC 132% | NCI-H522 lung 91.9% | A549/ATCC NSCLC 89.2% | 786-0 renal 99.4% | COLO 205 colon 117%

CNC(=O)c1cc(Oc2ccc(NC(=O)c3nc(S(C)(=O)=O)sc3-c3ccc(F)cc3)cc2)ccn1
inactive: NCI-H23 lung 94.8% | NCI-H322M lung 28.2% | HOP-62 NSCLC 94.9% | NCI-H460 lung 84.7% | HOP-92 NSCLC 138% | NCI-H522 lung 53.4% | A549/ATCC NSCLC 94.8% | 786-0 renal 98.3% | COLO 205 colon 69.1%

Cn1c(=O)c2[nH]c(Cc3ccc4c(c3)OCO4)nc2n(C)c1=O
inactive: NCI-H23 lung 99.8% | NCI-H322M lung 109% | HOP-62 NSCLC 101% | NCI-H460 lung 102% | HOP-92 NSCLC 71.4% | NCI-H522 lung 103% | A549/ATCC NSCLC 97% | 786-0 renal 111% | COLO 205 colon 109%

CC(=O)[C@@]1(O)[C@H](C)C[C@H]2[C@@H]3C=C(C)C4=Cc5c(cnn5-c5ccccc5)C[C@]4(C)[C@H]3[C@@H](O)C[C@@]21C
inactive: NCI-H23 lung 32.4% | HOP-62 NSCLC 34.8% | HOP-92 NSCLC 13.2% | A549/ATCC NSCLC 14.5%
active: NCI-H460 lung -20.5% | NCI-H522 lung -2.67% | 786-0 renal -9.28% | COLO 205 colon -23.8%

c1ccc2c(c1)cnc1ccccc12
inactive: NCI-H23 lung 102% | NCI-H322M lung 103% | HOP-62 NSCLC 102% | NCI-H460 lung 110% | HOP-92 NSCLC 99.5% | NCI-H522 lung 81.6% | A549/ATCC NSCLC 93.7% | 786-0 renal 92.6% | COLO 205 colon 129%

CC(=O)c1c(C)nc(-c2cc(C)cc(Cl)c2)nc1-c1cccc(Oc2ccccc2)c1
inactive: NCI-H23 lung 86% | NCI-H322M lung 91% | HOP-62 NSCLC 76.2% | NCI-H460 lung 36.1% | HOP-92 NSCLC 38% | NCI-H522 lung 59% | A549/ATCC NSCLC 69.1% | 786-0 renal 70.3% | COLO 205 colon 70.2%

CC1=C(O)C(=O)C(c2c(C)cc(C)c(Br)c2C)=C(O)C1=O
inactive: NCI-H23 lung 40.7% | NCI-H322M lung 71.5% | HOP-62 NSCLC 69.9% | NCI-H460 lung 35.5% | HOP-92 NSCLC 83.7% | NCI-H522 lung 66.8% | A549/ATCC NSCLC 44.1% | 786-0 renal 56.8% | COLO 205 colon 75.8%

COc1ccc(/C(=C\c2cc(OC)c(OC)c(OC)c2)C(=O)N2CCCNCC2)cc1
inactive: NCI-H23 lung 104% | NCI-H322M lung 103% | HOP-62 NSCLC 106% | NCI-H460 lung 110% | HOP-92 NSCLC 102% | NCI-H522 lung 100% | A549/ATCC NSCLC 105% | 786-0 renal 111% | COLO 205 colon 110%

CSC1=NC(=Nc2c(C)cccc2C)C2(CCC(C(C)(C)C)CC2)N1c1ccc(Cl)cc1 (centres undefined)
inactive: NCI-H23 lung 48.6% | NCI-H322M lung 64.8% | HOP-62 NSCLC 42% | NCI-H460 lung 16% | HOP-92 NSCLC 62.7% | NCI-H522 lung 48.2% | 786-0 renal 51.1% | COLO 205 colon 40.8%

COc1ccc(-c2nsc3c2NC(=O)CC3c2cccc(F)c2)cc1 (centres undefined)
active: NCI-H522 lung 4.49%
inactive: NCI-H23 lung 59% | NCI-H322M lung 53.6% | HOP-62 NSCLC 60.2% | NCI-H460 lung 10.4% | HOP-92 NSCLC 52.7% | A549/ATCC NSCLC 34.3% | 786-0 renal 80% | COLO 205 colon 25.8%

NC(N)=N/N=C\c1ccc(OCc2ccccc2)cc1
active: COLO 205 colon -62.8%
inactive: NCI-H23 lung 84% | NCI-H322M lung 93.4% | HOP-62 NSCLC 62.8% | NCI-H460 lung 96.4% | HOP-92 NSCLC 40.2% | NCI-H522 lung 77.3% | A549/ATCC NSCLC 82.8% | 786-0 renal 81.7%

Nc1c(C(=O)Nc2cccc(Cl)c2)sc2ncc(Br)cc12
inactive: NCI-H23 lung 79.5% | NCI-H322M lung 59.4% | HOP-62 NSCLC 75.4% | NCI-H460 lung 28.8% | HOP-92 NSCLC 78.5% | NCI-H522 lung 65.2% | A549/ATCC NSCLC 34.6% | 786-0 renal 76.1% | COLO 205 colon 85.1%

Fc1ccc2nc(-c3ccc(-c4noc(-c5ccc(Cl)cc5)n4)cc3)[nH]c2c1
inactive: NCI-H23 lung 104% | NCI-H322M lung 107% | HOP-62 NSCLC 103% | NCI-H460 lung 103% | HOP-92 NSCLC 105% | NCI-H522 lung 87.1% | A549/ATCC NSCLC 100% | 786-0 renal 86.5% | COLO 205 colon 116%

COc1ccc(/C(=C\c2cc(OC)c(OC)c(OC)c2)C(=O)N2CCNCC2)cc1
inactive: NCI-H23 lung 102% | NCI-H322M lung 99.2% | HOP-62 NSCLC 97.4% | NCI-H460 lung 105% | HOP-92 NSCLC 94% | NCI-H522 lung 79.1% | A549/ATCC NSCLC 90.4% | 786-0 renal 103% | COLO 205 colon 113%

O=C1CC2(O)CSc3nc(=O)cc(n32)N1 (centres undefined)
inactive: NCI-H23 lung 107% | NCI-H322M lung 93.2% | HOP-62 NSCLC 112% | NCI-H460 lung 104% | HOP-92 NSCLC 105% | NCI-H522 lung 102% | A549/ATCC NSCLC 96.5% | 786-0 renal 99.6% | COLO 205 colon 103%

O=C(CCc1nc2sc3c(c2c(=O)[nH]1)CCC3)NCc1cn(-c2ccccc2)nc1-c1ccccc1
inactive: NCI-H23 lung 66.2% | NCI-H322M lung 92.8% | HOP-62 NSCLC 80.8% | HOP-92 NSCLC 95.9% | NCI-H522 lung 78.9% | A549/ATCC NSCLC 16.5% | 786-0 renal 98.4% | COLO 205 colon 75.7%
active: NCI-H460 lung 1.28%

COc1ccc(-c2[nH]nc(N)c2-c2cc(OC)c(OC)c(OC)c2)cc1
active: NCI-H322M lung 7.95% | NCI-H460 lung 7.6% | NCI-H522 lung -32% | COLO 205 colon -61.6%
inactive: NCI-H23 lung 17.4% | HOP-62 NSCLC 22% | HOP-92 NSCLC 31.3% | A549/ATCC NSCLC 19.3% | 786-0 renal 24%

COc1cc(-c2n/c(=C\c3c(O)[nH]c4cc(Cl)ccc34)cc3c2=Nc2ccccc2-3)cc(OC)c1OC
inactive: NCI-H23 lung 45.2% | NCI-H322M lung 62.3% | HOP-62 NSCLC 23.3% | NCI-H460 lung 59.7% | HOP-92 NSCLC 27.2% | NCI-H522 lung 54.6% | A549/ATCC NSCLC 59.5% | 786-0 renal 34.5% | COLO 205 colon 58.6%

C=C1NC(=O)C(C(C)CC)NC(=O)C2CSCC(NC(=O)CCC(=O)O)C(=O)NC(Cc3ccccc3)C(=O)NC(C)C(=O)NC(CC(C)CC)C(=O)NC(C(=O)NC(Cc3ccccc3)C(=O)N3CCCC3C(=O)N2)C(C)OC(=O)C(CO)NC(=O)C(C(O)COC)N(C)C(=O)C(C(C)C)NC(=O)C(CC(C)CC)NC1=O (centres undefined)
active: NCI-H460 lung -4.11% [6 µM] | NCI-H522 lung -19.3% [6 µM] | COLO 205 colon -44.7% [6 µM]
inactive: NCI-H23 lung 38.6% [6 µM] | NCI-H322M lung 39.8% [6 µM] | HOP-62 NSCLC 17.3% [6 µM] | HOP-92 NSCLC 42% [6 µM] | A549/ATCC NSCLC 10.9% [6 µM]

O=C1C=CC(=O)N1c1cccc(N2C(=O)C=CC2=O)c1
active: NCI-H522 lung -73.1% | COLO 205 colon -48.1%
inactive: NCI-H23 lung 98.7% | NCI-H322M lung 116% | HOP-62 NSCLC 114% | NCI-H460 lung 119% | HOP-92 NSCLC 94.9% | A549/ATCC NSCLC 101% | 786-0 renal 108%
